According to PubChem BioAssay (NCATS):
Records with an inconclusive call do not appear. Where a call stands in place of a potency, no number is given. A number with no mark means an inactive call. Calls of active or inactive are those of the source. The call rests on the fitted dose curve; in most records, active means well fitted curve in the direction sought with a large enough effect; inconclusive means small, poorly fitted or top-dose-only effect, or another doubt; inactive means no such curve, though single readings can be large; an effect the other way counts as inactive or inconclusive.

Assays:
[1] = target: Retinal dehydrogenase 2 (Homo sapiens) (UniProt O94788); assay: qHTS for Inhibitors of the Aldehyde Dehydrogenase Family (ALDH1A2) Confirmation screens (AID 2061314); settings: ALDH1A2 enzyme inhibition qHTS confirmation; series mostly up to 45.9 µM; further: nearly all actives have a fitted effect of over 65% in size; further: potency means the concentration at half of the fitted maximal effect
[2] = target: Retinaldehyde dehydrogenase 3 (Homo sapiens) (UniProt P47895); assay: qHTS for Inhibitors of the Aldehyde Dehydrogenase Family (ALDH1A3) Primary screen (AID 2061315); settings: ALDH inhibition qHTS; series mostly up to 56 µM
[3] = target: Aldehyde dehydrogenase 1A1 (Homo sapiens) (UniProt P00352); assay: qHTS for Inhibitors of the Aldehyde Dehydrogenase Family (ALDH1A1) Confirmatory screens (AID 2061316); settings: ALDH inhibition qHTS; series mostly up to 47.3 µM; further: potency means the concentration at half of the fitted maximal effect; nearly all actives have a fitted effect of over 65% in size
[4] = BET inhibitor-based combinations targeting novel dependencies in MECOM-rearranged (r) AML: SET-2 cell line (AID 2202231); settings: SET-2 AML cells viability, CellTiter-Glo luminescence, 48 h; viability: active compounds read low, concentration not given here; further: nearly all actives have a fitted effect of over 35% in size; further: potency means the concentration at half of the fitted maximal effect
How it was run: (§1)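 Here, 11-point titrations of each agent were applied to 500 seeded cells and incubated 48 hr; CellTiter-Glo signal, scaled against DMSO and empty wells, was integrated as AUC, then Z-scored within the individual line.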

[5] = BET inhibitor-based combinations targeting novel dependencies in MECOM-rearranged (r) AML: OCI-AML3 cell line (AID 2202232); settings: CellTiter-Glo luminescence, 48 h; Potency: OCI-AML3 viability; series mostly up to 46 µM; further: potency means the concentration at half of the fitted maximal effect; nearly all actives have a fitted effect of over 35% in size
How it was run: as §1

[6] = BET inhibitor-based combinations targeting novel dependencies in MECOM-rearranged (r) AML: MV-4-11 cell line (AID 2202233); settings: MV-4-11 AML viability, CellTiter-Glo luminescence, 48 h; series mostly up to 46 µM; further: potency means the concentration at half of the fitted maximal effect; nearly all actives have a fitted effect of over 45% in size
How it was run: (§2)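 Normalized to DMSO and empty-well controls, the luminescence data from CellTiter-Glo after 48 hr drug exposure were fitted across 11 concentrations. Reported metrics are area under the dose-response curve and its Z-transformed form.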

[7] = BET inhibitor-based combinations targeting novel dependencies in MECOM-rearranged (r) AML: HNT-34 cell line (AID 2202234); settings: HNT-34 AML viability, CellTiter-Glo luminescence, 48 h; series mostly up to 46 µM; further: potency means the concentration at half of the fitted maximal effect; nearly all actives have a fitted effect of over 35% in size
How it was run: as §2

[8] = BET inhibitor-based combinations targeting novel dependencies in MECOM-rearranged (r) AML: UCSD-AML1 cell line (AID 2202235); settings: UCSD-AML1 AML cells viability, CellTiter-Glo, 48 h; series mostly up to 46 µM; further: potency means the concentration at half of the fitted maximal effect; nearly all actives have a fitted effect of over 40% in size
How it was run: as §2

[9] = BET inhibitor-based combinations targeting novel dependencies in MECOM-rearranged (r) AML: AML-191 cell line (AID 2202236; further: potency means the concentration at half of the fitted maximal effect; nearly all actives have a fitted effect of over 35% in size); settings: AML-191 viability, CellTiter-Glo luminescence, 48 h; series mostly up to 46 µM
How it was run: as §1

CC(=O)Nc1sc2c(c1-c1nc3ccccc3s1)CCN(C1COC1)C2
Potency [1]: 14.2 µM (active)
Potency [2]: inactive
Potency [3]: 4 µM (active)

Nc1c(-c2ccccc2)cc[nH]c1=O
Potency [1]: 0.159 µM (active)
Potency [2]: inactive

O=[S+]([O-])(Nc1ccc2ccccc2c1)c1ccc(NCc2ccc(Cl)cc2O)cc1
Potency [2]: inactive

Cc1cc(C)nc(NC(=S)N2CCN(c3cccc4ccccc34)CC2)c1
Potency [2]: inactive

O=c1c2ccccc2nc2sc(NCc3ccccc3)nn12
Potency [2]: inactive

Cc1csc(CNc2ncnc3ccc(-c4ccc(C(C)O)o4)cc23)n1 (configuration not stated)
Potency [1]: 5.65 µM (active)
Potency [2]: inactive
Potency [3]: 11.3 µM (active)

CS(=O)(=O)c1ccc(C(=O)OCC(=O)N2CCN(C3CCCCC3)CC2)cc1[N+](=O)[O-]
Potency [2]: inactive

O=C(O)c1ccc(O)c2ncc(-c3ccc(N4CCOCC4)cc3)cc12
Potency [2]: inactive

OCc1ccc(-c2ccc3ncnc(NCc4cccs4)c3c2)o1
Potency [2]: inactive

COC(=O)C1C(CC(C)=O)C=CC(O)C12Oc1cc(C)cc(O)c1C2=O (configuration not stated)
Potency [2]: inactive

O=S(=O)(Nc1nccs1)c1ccc(NCc2cccc(Br)c2O)cc1
Potency [2]: inactive

Cc1ccc(CN(C)c2ncnc3ccc(-c4ccc(CO)o4)cc23)o1
Potency [1]: 11.3 µM (active)
Potency [2]: inactive
Potency [3]: 2.52 µM (active)

N#Cc1c(-c2ccc(C(F)(F)F)cc2)no[n+]1[O-]
Potency [2]: inactive

CCOc1ccc(C(=O)N2CCN(Cc3cc(=O)n4nc(-c5cccc(OC)c5)sc4n3)CC2)cc1
Potency [1]: inactive
Potency [3]: 6.47 µM (active)

CC1=C(C(=O)Nc2ccon2)C(c2nn(C)cc2Cl)N=C(Nc2nc3ccccc3o2)N1 (configuration not stated)
Potency [2]: inactive

Cc1ccnc(NC(=S)N2CCN(c3cccc(C(F)(F)F)c3)CC2)n1
Potency [2]: inactive

O=[N+]([O-])c1cc(C(F)(F)F)ccc1N1CCN(C(=S)Nc2cc(Cl)ccn2)CC1
Potency [1]: 14.2 µM (active)
Potency [2]: inactive
Potency [3]: 5.04 µM (active)

CC(=O)Nc1sc2c(c1-c1nc3ccccc3s1)CCN(C(C)=O)C2
Potency [2]: inactive

CN(C)C(=O)c1ccc(-c2cc[nH]c(=O)c2N)cc1
Potency [1]: 0.4 µM (active)
Potency [2]: inactive

CN(C)c1ccc2c(=O)n3nc(Nc4ccc5c(c4)CCC5)sc3nc2c1
Potency [2]: inactive

O=C(O)c1ccc(CSc2nnc(-c3cccc([S+](=O)([O-])N4CCCC4)c3)n2-c2ccccc2)cc1
Potency [2]: inactive

Cc1c(C(=O)OCc2ccco2)[nH]c2c1C(=O)CC(c1ccco1)C2 (configuration not stated)
Potency [1]: 3.18 µM (active)
Potency [2]: inactive
Potency [3]: 1.42 µM (active)

O=C1COc2cc([S+](=O)([O-])Nc3ccc(Cl)c(Cl)c3)c(Cl)cc2N1
Potency [1]: 14.2 µM (active)
Potency [2]: inactive

C/C=C/C1=CC2=C(CO1)C(=O)C(C)(OC(=O)c1c(C)cc(O)cc1OC)C(O)C2 (configuration not stated)
Potency [2]: inactive

O=C(O)c1ccc(S(=O)(=O)N[C@@H](Cc2ccc(O)cc2)C(=O)O)cc1
Potency [2]: inactive

Cc1ccc(NS(=O)(=O)c2ccc3c(c2)CCO3)cc1C
Potency [2]: inactive

Cn1nnnc1Sc1ncnc2scc(I)c12
Potency [1]: inactive
Potency [2]: inactive
Potency [3]: 25.2 µM (active)

CCOC(=O)c1c(-c2ccc(C)o2)csc1NC(=O)CSc1nnnn1-c1ccccc1
Potency [1]: 5.04 µM (active)
Potency [2]: inactive
Potency [3]: 0.4 µM (active)

c1ccc(-n2ccc(-c3nnc4n3CCCCC4)c2)cc1
Potency [2]: inactive

O=C(c1ccccc1O)N(Cc1ccco1)Cc1cccs1
Potency [1]: 22.5 µM (active)
Potency [2]: inactive
Potency [3]: 11.3 µM (active)

O=S1(=O)N=C(Sc2cccc3cccnc23)c2ccccc21
Potency [1]: inactive
Potency [2]: inactive
Potency [3]: 15.9 µM (active)

Cc1noc(Nc2sc3c(c2-c2nc4ccccc4s2)CCNC3)n1
Potency [1]: 25.2 µM (active)
Potency [2]: inactive

Cc1ccc(-c2nc3ccccc3s2)cc1NC(=O)c1ccc(-c2cccc(Cl)c2)o1
Potency [1]: 22.5 µM (active)
Potency [2]: inactive
Potency [3]: 8.96 µM (active)

Cc1cc(C)n2ncc(C(=O)Nc3ccccc3)c2n1
Potency [2]: inactive

O=C(CSc1nnc(-c2cccc([S+](=O)([O-])N3CCCC3)c2)n1-c1ccccc1)Nc1ccc(Br)cc1
Potency [2]: inactive

O=C(O)C1NCc2[nH]cnc2C1c1ccccc1 (configuration not stated)
Potency [1]: 4 µM (active)
Potency [2]: inactive
Potency [3]: 11.3 µM (active)

Cc1cc(NS(=O)(=O)c2ccc(NS(=O)(=O)Cc3ccc(Cl)c(Cl)c3)cc2)no1
Potency [2]: inactive

O=C(Nc1ncnc2c1C(c1ccccc1)c1c(ccc3ccccc13)O2)c1ccccc1 (configuration not stated)
Potency [2]: inactive

OCc1ccc(-c2ccc3ncnc(NCc4nccs4)c3c2)o1
Potency [1]: 14.2 µM (active)
Potency [2]: inactive
Potency [3]: 4 µM (active)

c1nc(NCCc2cnc[nH]2)c2ccc(-c3ccc4c(c3)OCO4)cc2n1
Potency [2]: inactive

Cc1ccc(C#Cc2cc(-c3nn(-c4nc(C(=O)O)cs4)c(CC4CC4)c3Cc3ccc(S(N)(=O)=O)c(F)c3)ccc2F)o1
Potency [2]: inactive

O=C(Cc1ccc(Cl)c(Cl)c1)Nc1ccc(S(=O)(=O)Nc2cncnc2)cc1
Potency [2]: inactive

COc1ccc(Cn2c(C)nnc2-c2cnn(C)c2N)cc1OC
Potency [2]: inactive

COc1ccc2c(=O)n3nc(Nc4ccc5c(c4)CCC5)sc3nc2c1
Potency [2]: inactive

O=C(OCC#CCNc1nnc(-c2cccc3ccccc23)o1)c1cccs1
Potency [2]: inactive

O=C(N1Cc2ccc(Nc3nn4c(=O)c5ccccc5nc4s3)cc2C1)C(F)(F)F
Potency [2]: inactive

O=c1c2ccccc2nc2sc(Nc3ccc(Oc4ccccc4)cc3)nn12
Potency [2]: inactive

O=C1c2ccccc2C(=O)N1c1ccc2ccccc2n1
Potency [2]: inactive

COc1ccc(C2Cc3ccccc3C(=O)N2Cc2ccccc2)cc1COc1ccc(NC(C)=O)cc1 (configuration not stated)
Potency [2]: inactive

O=c1c2ccc(-c3cn[nH]c3)cc2nc2sc(Nc3ccc4c(c3)CCC4)nn12
Potency [2]: inactive

O=S1(=O)N=C(Oc2ccc3ccccc3c2)c2ccccc21
Potency [2]: inactive

N#Cc1c(-c2cccs2)no[n+]1[O-]
Potency [2]: inactive

CC(C)(C)OC(=O)N1CCN(c2ccc(OCc3ccc(-c4ccc(C#N)cc4)o3)cc2)CC1
Potency [2]: inactive

NC(=O)C1CCN(c2ncnc(-c3ccc4c(c3)OCCCO4)n2)CC1
Potency [2]: inactive

O=C(NC1CCCc2c1cnn2CCO)c1ccccn1 (configuration not stated)
Potency [2]: inactive

Cc1ccc(C)c(SC2=N[S+](=O)([O-])c3cc(C(=O)Nc4ccc5ncccc5c4)ccc32)c1
Potency [2]: inactive

Cc1ccc(OCCn2c(CCNC(=O)c3ccc(C(C)(C)C)cc3)nc3ccccc32)cc1
Potency [2]: inactive

Fc1cccc(CNc2nc(-c3ccccc3C(F)(F)F)nc3ccccc23)c1
Potency [2]: inactive

O=c1c2ccccc2nc2sc(NCc3ccc([S+](=O)([O-])c4ccccc4)cc3)nn12
Potency [2]: inactive

NC(=O)C1CCN(c2nc(-c3ccc(Oc4ccccc4)cc3)cs2)CC1
Potency [2]: inactive

COc1cc(-c2ccc3ncnc(NCc4cccs4)c3c2)cc(OC)c1OC
Potency [2]: inactive

Cc1cccc(N2CCN(C(=S)Nc3cc(C)ccn3)CC2)c1
Potency [2]: inactive

COc1cccc(-c2nc(SC)nc3sc(C(=O)NC(C)(C)C)c(N)c23)c1
Potency [2]: inactive

CC(O)c1ccc(-c2ccc3ncnc(NCC4CCCO4)c3c2)o1 (configuration not stated)
Potency [2]: inactive

c1csc(CNc2ncnc3cc(-c4ccc5c(c4)OCO5)ccc23)c1
Potency [2]: inactive

NC(=O)C1CCN(c2nc(-c3ccc(OC(F)(F)F)cc3)cs2)CC1
Potency [2]: inactive

CC(C)c1cccc(-n2cnc3cc(C(=O)N4CCCCC4)ccc32)c1
Potency [2]: inactive

CCOc1cccc(-c2cc(-c3n[nH]c(=S)n3CC)c3ccccc3n2)c1
Potency [2]: inactive

O=c1c2ccccc2nc2sc(NCc3ccc(Sc4ccccc4)cc3)nn12
Potency [2]: inactive

O=c1c(Nc2ccc(Br)c(Br)c2)c(Nc2nnc(-c3ccncc3)s2)c1=O
Potency [2]: inactive

C=C1C(=O)O[C@H]2C1[C@H](OC(=O)/C(=C/CO)COC(=O)/C(C)=C/CO)CC(=C)[C@@H]1CC(=O)[C@@H](C)[C@@H]12 (some centres not stated)
Potency [2]: inactive

O=C1CCCC2=C1C1(CCOCC1)N=C(Nc1nc3ccccc3o1)N2
Potency [2]: inactive

COc1ccccc1O[C@@H]1O[C@H](CO)[C@H](O)[C@H](O)[C@H]1O
Potency [2]: inactive

Clc1nc(CN2CCOCC2)nc2sc3c(c12)CCC3
Potency [2]: inactive

Cc1ccc(CN(C)c2nc(-c3ccccc3C(F)(F)F)nc3ccccc23)cc1
Potency [2]: inactive

Cc1c(C(N)=O)[nH]c2c1C(=O)CC(c1ccco1)C2 (configuration not stated)
Potency [2]: inactive

CCOC(=O)c1ccc(-c2ccc3ncnc(N(C)Cc4ccc(C)o4)c3c2)o1
Potency [2]: inactive

Oc1ccc(CNc2ccc(F)cc2Cl)c2cccnc12
Potency [2]: inactive

Cc1c(C(=O)O)[nH]c2c1C(=O)CC(c1ccco1)C2 (configuration not stated)
Potency [2]: inactive

CCC(=O)NC[C@H](Cc1ccc(OCCc2nc(-c3ccccc3)oc2C)cc1)N/C(C)=C\C(=O)c1ccc(C(F)(F)F)cc1
viability [4]: 111%
Potency [5]: 20.9 µM (active)
Potency [6]: 23500 nM (active)

Cc1ccc(Nc2ncc3c(n2)N(C)C(=O)N(c2cc(NC(=O)c4cccc(C(F)(F)F)c4)ccc2C)C3)cn1
Potency [4]: 934 nM (active)
Potency [5]: 0.263 µM (active)
Potency [6]: 37.2 nM (active)
Potency [7]: 11.8 nM (active)
Potency [8]: 93.4 nM (active)
Potency [9]: 83.3 nM (active)

CC(=O)[C@]1(N)Cc2c(O)c3c(c(O)c2[C@@H](O[C@H]2C[C@H](O)[C@H](O)CO2)C1)C(=O)c1ccccc1C3=O
viability [4]: 106%
Potency [5]: 8.33 µM (active)

COc1ccc2c(c1)CCc1sc(NC(=O)c3ccc(Br)cc3)nc1-2
Potency [3]: 10.2 µM (active)

COc1ccc(Oc2cc(NCCC(F)(F)F)c3ncc(-c4ccc(C(=O)NC5CC5)c(C)c4)n3n2)c(F)c1F
viability [4]: 80.2%
Potency [5]: 0.0235 µM (active)
Potency [6]: 66.1 nM (active)
Potency [7]: 417 nM (active)

C=C1/C(=C\C=C2/CCC[C@]3(C)[C@@H]([C@H](C)CCCC(C)(C)O)CC[C@@H]23)C[C@@H](O)C[C@@H]1O
viability [4]: 99.5%
Potency [5]: 20.9 µM (active)

Cc1ccnc(N(C)C(=S)N2CCN(c3cccc(C(F)(F)F)c3)CC2)c1
Potency [3]: 11.3 µM (active)

CC(=O)N1c2ccc(-c3ccc(C(=O)O)cc3)cc2[C@H](Nc2ccc(Cl)cc2)C[C@@H]1C
Potency [4]: 372 nM (active)
Potency [5]: 0.0661 µM (active)
Potency [6]: 93.4 nM (active)
Potency [7]: 468 nM (active)
Potency [8]: 1320 nM (active)
